# Results reported in PubChem BioAssay AID1159580 (chemical genetic matrix, 2015).
# “And” between values parts separate entries of the source, which are not always exact repeats. Equal entries are not always repeated. Hit rate of the full screen: of about 5,500 compounds, about 2,000 (36%) were called active. Not shown: some 18% with an inconclusive outcome. Some of the results follow. Values without a mark were called inactive. Cut-off read from the data, not from the text of the source: active = normalized growth mostly below about 0.91 (no sharp cut-off); inconclusive = no clear call, values can overlap the other calls; inactive = mostly above about 0.92.
# Test: chemical genetic growth profiling, strain panel (AID 1159580);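 note: tested at 20 µM; growth read once vehicle control cultures reached saturation at 30 °C; 1 = growth at the plate median or of vehicle wells; lower values mean less growth of the strain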
# Conditions: S. cerevisiae deletion strains, growth OD
structure (smiles),measurement,setting,value
CCCC(C(=O)OCCN(CC)CC)(c1ccccc1)c1ccccc1,normalized growth,"locus YAL013W, strain DEP1, stronger effect = lower value",0.991
same,normalized growth,"locus YAL021C, strain ccr4, stronger effect = lower value",0.981
same,normalized growth,"locus YAL026C, strain drs2, stronger effect = lower value",1.01
same,normalized growth,"locus YAL030W, strain snc1, stronger effect = lower value",0.985
same,normalized growth,"locus YAL040C, strain CLN3, stronger effect = lower value",1.03
same,normalized growth,"locus YBR009C, strain hhf1, stronger effect = lower value",1
same,normalized growth,"locus YBR021W, strain FUR4, stronger effect = lower value",0.92
same,normalized growth,"locus YBR023C, strain chs3, stronger effect = lower value",1
same,normalized growth,"locus YBR171W, strain sec66, stronger effect = lower value",0.998
same,normalized growth,"locus YBR229C, strain ROT2, stronger effect = lower value",1.01
same,normalized growth,"locus YBR231C, strain swc5, stronger effect = lower value",0.992
same,normalized growth,"locus YBR279W, strain paf1, stronger effect = lower value",0.995
same,normalized growth,"locus YCL011C, strain gbp2, stronger effect = lower value",1.01
same,normalized growth,"locus YCL016C, strain dcc1, stronger effect = lower value",0.995
same,normalized growth,"locus YCL029C, strain bik1, stronger effect = lower value",1
same,normalized growth,"locus YCL061C, strain MRC1 (second series), stronger effect = lower value",0.993
same,normalized growth,"locus YCL069W, strain vba3, stronger effect = lower value",1.01
same,normalized growth,"locus YCR088W, strain abp1, stronger effect = lower value",1
same,normalized growth,"locus YDL005C, strain med2, stronger effect = lower value",1
same,normalized growth,"locus YDL035C, strain GPR1, stronger effect = lower value",0.99
same,normalized growth,"locus YDL040C, strain nat1, stronger effect = lower value",1.01
same,normalized growth,"locus YDL074C, strain BRE1, stronger effect = lower value",0.997
same,normalized growth,"locus YDL101C, strain DUN1, stronger effect = lower value",1
same,normalized growth,"locus YDL134C, strain PPH21, stronger effect = lower value",0.979
same,normalized growth,"locus YDL185W, strain tfp1, stronger effect = lower value",0.994
same,normalized growth,"locus YDL192W, strain arf1, stronger effect = lower value",0.994
same,normalized growth,"locus YDR001C, strain nth1, stronger effect = lower value",1.01
same,normalized growth,"locus YDR069C, strain doa4, stronger effect = lower value",0.99
same,normalized growth,"locus YDR101C, strain arx1, stronger effect = lower value",0.986
same,normalized growth,"locus YDR137W, strain rgp1, stronger effect = lower value",1.18 [resistant] (active)
same,normalized growth,"locus YDR150W, strain NUM1, stronger effect = lower value",1
same,normalized growth,"locus YDR159W, strain sac3, stronger effect = lower value",1
same,normalized growth,"locus YDR162C, strain NBP2, stronger effect = lower value",0.997
same,normalized growth,"locus YDR195W, strain ref2",0.909
same,normalized growth,"locus YDR297W, strain sur2, stronger effect = lower value",1
same,normalized growth,"locus YDR318W, strain mcm21, stronger effect = lower value",0.993
same,normalized growth,"locus YDR334W, strain swr1, stronger effect = lower value",1.03
same,normalized growth,"locus YDR335W, strain msn5, stronger effect = lower value",1
same,normalized growth,"locus YDR363W, strain ESC2, stronger effect = lower value",1
same,normalized growth,"locus YDR388W, stronger effect = lower value",0.982
same,normalized growth,"locus YDR392W, strain spt3, stronger effect = lower value",0.962
same,normalized growth,"locus YDR502C, strain sam2, stronger effect = lower value",0.995
same,normalized growth,"locus YEL003W, strain gim4, stronger effect = lower value",0.999
same,normalized growth,"locus YEL037C, strain rad23, stronger effect = lower value",1
same,normalized growth,"locus YEL061C, strain CIN8 (second series), stronger effect = lower value",1.01
same,normalized growth,"locus YEL061C, strain CIN8, stronger effect = lower value",1
same,normalized growth,"locus YER002W, strain NOP16, stronger effect = lower value",1.02
same,normalized growth,"locus YER015W, strain faa2, stronger effect = lower value",1.01
same,normalized growth,"locus YER016W, strain bim1, stronger effect = lower value",0.987
same,normalized growth,"locus YER110C, stronger effect = lower value",0.999
same,normalized growth,"locus YER111C, strain swi4, stronger effect = lower value",1
same,normalized growth,"locus YER155C, strain BEM2 (second series), stronger effect = lower value",0.946
same,normalized growth,"locus YER155C, strain BEM2, stronger effect = lower value",1.01
same,normalized growth,"locus YER167W, strain BCK2, stronger effect = lower value",0.994
same,normalized growth,"locus YFR010W, strain ubp6, stronger effect = lower value",0.994
same,normalized growth,"locus YGL078C, strain dbp3, stronger effect = lower value",1.01
same,normalized growth,"locus YGL086W, strain mad1, stronger effect = lower value",0.988
same,normalized growth,"locus YGL167C, strain pmr1, stronger effect = lower value",0.999
same,normalized growth,"locus YGL173C, strain kem1, stronger effect = lower value",0.99
same,normalized growth,"locus YGL227W, strain vid30, stronger effect = lower value",1.01
same,normalized growth,"locus YGL240W, strain doc1, stronger effect = lower value",0.99
same,normalized growth,"locus YGL248W, strain PDE1, stronger effect = lower value",1.02
same,normalized growth,"locus YGL253W, strain hxk2, stronger effect = lower value",1.01
same,normalized growth,"locus YGR078C, strain PAC10, stronger effect = lower value",0.992
same,normalized growth,"locus YGR135W, strain pre9, stronger effect = lower value",0.958
same,normalized growth,"locus YGR229C, strain SMI1, stronger effect = lower value",0.976
same,normalized growth,"locus YGR252W, strain gcn5, stronger effect = lower value",0.877
same,normalized growth,"locus YHR013C, strain ard1, stronger effect = lower value",0.975
same,normalized growth,"locus YHR027C, strain rpn1, stronger effect = lower value",1
same,normalized growth,"locus YHR030C, strain SLT2, stronger effect = lower value",1 and 0.999
same,normalized growth,"locus YHR079C, strain IRE1 (second series), stronger effect = lower value",1.01
same,normalized growth,"locus YHR079C, strain IRE1, stronger effect = lower value",0.987
same,normalized growth,"locus YHR094C, strain hxt1, stronger effect = lower value",0.987
same,normalized growth,"locus YHR129C, strain ARP1, stronger effect = lower value",1.01
same,normalized growth,"locus YHR142W, strain chs7, stronger effect = lower value",1
same,normalized growth,"locus YHR200W, strain rpn10, stronger effect = lower value",0.993
same,normalized growth,"locus YIL066C, strain RNR3, stronger effect = lower value",0.987
same,normalized growth,"locus YIL073C, strain SPO22, stronger effect = lower value",1.01
same,normalized growth,"locus YIL125W, strain kgd1, stronger effect = lower value",0.996
same,normalized growth,"locus YIR030C, strain dcg1, stronger effect = lower value",0.989
same,normalized growth,"locus YJL092W, strain hpr5, stronger effect = lower value",1
same,normalized growth,"locus YJL095W, strain BCK1 (second series), stronger effect = lower value",0.994
same,normalized growth,"locus YJL095W, strain BCK1, stronger effect = lower value",0.996 and 0.988
same,normalized growth,"locus YJL115W, strain asf1, stronger effect = lower value",0.979
same,normalized growth,"locus YJL129C, strain trk1, stronger effect = lower value",1.01
same,normalized growth,"locus YJL134W, strain LCB3, stronger effect = lower value",1.01
same,normalized growth,"locus YJL154C, strain vps35, stronger effect = lower value",1.01
same,normalized growth,"locus YJL164C, strain tpk1, stronger effect = lower value",1
same,normalized growth,"locus YJL166W, strain qcr8, stronger effect = lower value",0.997
same,normalized growth,"locus YJL168C, strain set2, stronger effect = lower value",0.992
same,normalized growth,"locus YJL187C, strain SWE1 (second series), stronger effect = lower value",1.01
same,normalized growth,"locus YJL187C, strain SWE1, stronger effect = lower value",0.993
same,normalized growth,"locus YJR043C, strain POL32, stronger effect = lower value",1
same,normalized growth,"locus YJR066W, strain TOR1, stronger effect = lower value",0.954
